Data from PubChem BioAssay (Tox21).
“And” between values parts separate entries of the source, which are not always exact repeats. Identical values can stand only once. Inconclusive results are not listed. A call without a number means that no potency is given here. The source made the active and inactive calls. Unless noted, the call rests on the fitted dose curve; in most records, active means well fitted curve in the direction sought with a large enough effect in the repeat runs; inconclusive means weak or mixed curves; inactive means no such curve, though single readings can be large; an effect the other way counts as inactive or inconclusive.

Assays:
[1] = qHTS assay to identify small molecule agonists of the estrogen receptor alpha (ER-alpha) signaling pathway in the presence of an antagonist - cell viability counter screen (AID 1259386);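 further: cells exposed to compounds for 22 h at 37 °C before the viability read; nearly all actives have a fitted effect of over 30% in size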; further: potency means the concentration at half of the fitted maximal effect
How it was run: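 Steps: 5-day stripped-FBS culture; seed and incubate 24hr; add ICI-182,780 (10.0nM final); pin 15-point compound titration; incubate 22hr at 37C; add CellTiter-Fluor at 21hr; read fluorescence.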

[2] = target: Progesterone receptor (Homo sapiens) (UniProt P06401); experiment: qHTS assay to identify small molecule agonists of the progesterone receptor (PR) signaling pathway (AID 1346784; calls by dose curve; further: nearly all actives have a fitted effect of over 30% in size; further: potency means the concentration at half of the fitted maximal effect)
Chain of Progesterone receptor (Homo sapiens) (P06401 whole entry, looked up): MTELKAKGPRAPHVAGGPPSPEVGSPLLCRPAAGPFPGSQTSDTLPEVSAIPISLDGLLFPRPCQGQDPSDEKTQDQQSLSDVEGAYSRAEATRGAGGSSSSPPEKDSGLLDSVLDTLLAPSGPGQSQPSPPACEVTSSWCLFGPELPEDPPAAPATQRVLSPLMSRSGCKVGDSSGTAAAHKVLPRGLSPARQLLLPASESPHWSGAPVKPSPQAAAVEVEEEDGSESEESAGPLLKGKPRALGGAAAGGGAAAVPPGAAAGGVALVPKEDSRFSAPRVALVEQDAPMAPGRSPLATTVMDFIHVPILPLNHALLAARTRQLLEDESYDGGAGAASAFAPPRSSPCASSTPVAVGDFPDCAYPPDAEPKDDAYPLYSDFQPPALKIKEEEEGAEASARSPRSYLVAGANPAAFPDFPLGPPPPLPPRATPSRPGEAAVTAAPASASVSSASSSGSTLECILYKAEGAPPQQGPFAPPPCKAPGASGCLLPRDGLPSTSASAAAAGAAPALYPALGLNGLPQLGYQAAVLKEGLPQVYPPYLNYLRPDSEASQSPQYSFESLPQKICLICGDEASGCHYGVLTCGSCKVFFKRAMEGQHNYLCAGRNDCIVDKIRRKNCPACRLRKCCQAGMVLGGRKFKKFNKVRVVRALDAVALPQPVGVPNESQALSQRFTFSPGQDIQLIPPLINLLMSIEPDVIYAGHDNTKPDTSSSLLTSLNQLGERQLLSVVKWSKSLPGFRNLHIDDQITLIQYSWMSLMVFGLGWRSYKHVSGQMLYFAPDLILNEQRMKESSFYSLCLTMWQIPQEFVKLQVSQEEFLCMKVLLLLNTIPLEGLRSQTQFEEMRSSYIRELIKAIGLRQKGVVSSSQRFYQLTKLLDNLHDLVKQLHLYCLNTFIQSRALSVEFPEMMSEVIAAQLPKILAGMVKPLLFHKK
How it was run: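 Agonist qHTS: compounds pinned onto 3,000 PR-UAS-bla HEK 293T cells per well in charcoal-stripped serum medium, 16hr at 37C, then beta-lactamase activity measured by LiveBLAzer FRET fluorescence after 2 hours at room temperature.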

[3] = target: Progesterone receptor (Homo sapiens) (UniProt P06401); experiment: qHTS assay to identify small molecule antagonists of the progesterone receptor (PR) signaling pathway (AID 1346795; active means well fitted inhibition curve with a large enough effect in the signal ratio in the repeat runs, not every such curve was filed as active; the % refers to the signal ratio; further: potency means the concentration at half of the fitted maximal effect)
How it was run: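 Antagonist mode with agonist R5020 at 1 nM final and 16 hr incubation at 37C. Reporter was beta-lactamase driven by UAS in HEK293T (PR-UAS-bla), 2% charcoal-stripped serum; signal from LiveBLAzer FRET substrate, 2 hr at room temperature.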

[4] = qHTS assay to identify small molecule antagonists of the progesterone receptor (PR) signaling pathway - cell viability counter screen (AID 1346798); further: series mostly up to about 92 µM; nearly all actives have a fitted effect of over 50% in size
How it was run: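 Cytotoxicity read as CellTiter-Glo luminescence (30 min, room temperature) in the same wells as the beta-lactamase readout. HEK293T PR-UAS-bla cells in charcoal-stripped 2% FBS received compound and R5020, then 16 h at 37C, 5% CO2.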

[5] = qHTS assay to identify small molecule agonists of the progesterone receptor (PR) signaling pathway - cell viability counter screen (AID 1346799; calls by dose curve; further: nearly all actives have a fitted effect of over 45% in size)
How it was run: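 Cytotoxicity measured by CellTiter-Glo luminescence (30 min, RT) in the same wells as the PR beta-lactamase agonist read. Those HEK293T cells had 16 h compound treatment at 37 C in 2% charcoal-stripped FBS medium.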

[6] = qHTS assay to identify small molecule antagonists of the TGF-beta/Smad signaling pathway - cell viability counter screen (AID 1346824); further: nearly all actives have a fitted effect of over 50% in size
How it was run: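 Cytotoxicity counter-screen run in the same wells as the beta-lactamase Smad reporter read: CellTiter-Glo luminescence after 30 min at room temperature. HEK 293T SBE-bla cells had 5 hr compound exposure at 37 C with TGF-beta1 (0.25 ng/mL stock).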

[7] = qHTS assay to identify small molecule agonists of the TGF-beta/Smad signaling pathway - cell viability counter screen (AID 1346829); further: top concentration of the series differs between compounds; nearly all actives have a fitted effect of over 45% in size
How it was run: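 In parallel with the Smad reporter read, viability of HEK 293T cells stably carrying SBE-bla is quantified by ATP luminescence following 5 hr compound treatment.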

[8] = qHTS assay to identify small molecule agonists of the TGF-beta/Smad signaling pathway (AID 1346859; active means well fitted activation curve with a large enough effect in the signal ratio in the repeat runs, not every such curve was filed as active; the % refers to the signal ratio; further: series mostly up to about 77 µM)
How it was run: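 Fluorescence (ex 405 nm; em 460 and 530 nm) was read 2 h after LiveBLAzer FRET substrate at RT. The preceding compound treatment of overnight-plated SBE-bla HEK293T cells lasted 5 h at 37 C.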

[9] = target: Thyrotropin-releasing hormone receptor (Homo sapiens) (UniProt P34981); experiment: qHTS assay to identify small molecule antagonists of the thyrotropin-releasing hormone receptor (TRHR) signaling pathway (AID 1346877; active means well fitted inhibition curve with a large enough effect in the repeat runs, not every such curve was filed as active; further: series mostly up to about 51 µM)
Chain of Thyrotropin-releasing hormone receptor (Homo sapiens) (P34981 whole entry, looked up): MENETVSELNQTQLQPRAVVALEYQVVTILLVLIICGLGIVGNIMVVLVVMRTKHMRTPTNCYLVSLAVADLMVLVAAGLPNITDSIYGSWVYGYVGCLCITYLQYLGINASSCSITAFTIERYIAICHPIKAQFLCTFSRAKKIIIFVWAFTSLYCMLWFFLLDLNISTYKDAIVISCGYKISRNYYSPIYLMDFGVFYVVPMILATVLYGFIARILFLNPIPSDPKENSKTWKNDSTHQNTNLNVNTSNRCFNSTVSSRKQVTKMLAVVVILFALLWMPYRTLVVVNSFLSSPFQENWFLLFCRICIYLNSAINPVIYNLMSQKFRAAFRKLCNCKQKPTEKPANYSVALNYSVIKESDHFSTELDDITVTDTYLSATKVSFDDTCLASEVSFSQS
How it was run: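 Human TRHR in HEK293 cells; inhibition of the intracellular calcium rise triggered by 1 nM TRH was followed by fluorescence over 3 min. Compounds were run at 15 concentrations, three replicates each.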

[10] = target: Thyrotropin-releasing hormone receptor (Homo sapiens) (UniProt P34981); experiment: qHTS assay to identify small molecule agonists of the thyrotropin-releasing hormone receptor (TRHR) signaling pathway (AID 1346891; calls by dose curve; further: series mostly up to about 58 µM)
How it was run: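 Agonist-mode intracellular calcium readout: kinetic fluorescence over 3 min at 1 s intervals after compound addition to TRHR-HEK293 cells (18 h seeded, 2 h dye-loaded at 37 C). Fifteen concentrations, triplicates.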

| Compound | Potency [1] | Potency [2] | Potency [3] | outcome [4] | outcome [5] | outcome [6] | outcome [7] | outcome [8] | outcome [9] | outcome [10] |
| --- | --- | --- | --- | --- | --- | --- | --- | --- | --- | --- |
| CN/C(=C\[N+](=O)[O-])NCCSCc1csc(CN(C)C)n1 | inactive | inactive | inactive | inactive | inactive | inactive | inactive | inactive | inactive | inactive |
| CN(C)c1ccc(Cc2ccc(N(C)C)cc2)cc1 | inactive | inactive | inactive | inactive |  | inactive | inactive | inactive | inactive | inactive |
| Cc1ccc(C(C)C)c(O)c1 | inactive | inactive | inactive | inactive | inactive | inactive | inactive | inactive | inactive | inactive |
| CC(=O)Oc1ccc(C)cc1 | inactive | inactive | inactive | inactive | inactive | inactive | inactive | inactive | inactive | inactive |
| COc1cc(OC)c(C(=O)CCCN2CCCC2)c(OC)c1 | inactive | inactive | inactive | inactive | inactive | inactive | inactive | inactive | inactive | inactive |
| C[Si]1(C)O[Si](C)(C)O[Si](C)(C)O[Si](C)(C)O1 | inactive | inactive | inactive | inactive | inactive | inactive | inactive | inactive | inactive | inactive |
| O=S(=O)(O)c1ccccc1 | inactive | inactive | inactive | inactive | inactive | inactive | inactive | inactive | inactive | inactive |
| CCCCCC(=O)O | inactive | inactive | inactive | inactive | inactive | inactive | inactive | inactive | inactive | inactive |
| CCOC(=O)c1ccc(N)cc1 | inactive | inactive |  | inactive | inactive | inactive | inactive | inactive | inactive | inactive |
| CN1C(=O)CC[C@H]1c1cccnc1 | inactive | inactive | inactive | inactive | inactive | inactive | inactive | inactive | inactive | inactive |
| OCc1cccc(Oc2ccccc2)c1 | inactive | inactive | 54.5 µM (active) | inactive | inactive | inactive | inactive | inactive | inactive | inactive |
| C=CCc1ccc(OC)c(OC)c1 | inactive |  |  | inactive | inactive | inactive | inactive | inactive |  |  |
| CC(CCl)OP(=O)(OC(C)CCl)OC(C)CCl (configuration not stated) | inactive | inactive | 54.6 µM (active) | inactive | inactive | inactive | inactive | inactive | inactive | inactive |
| COCCOC(=O)c1ccccc1C(=O)OCCOC | inactive | inactive | inactive | inactive | inactive | inactive | inactive | inactive | inactive | inactive |
| O=[N+]([O-])c1ccc2nc[nH]c2c1 | inactive | inactive | inactive | inactive | inactive | inactive | inactive | inactive | inactive | inactive |
| COc1ccc([N+](=O)[O-])cc1N |  | inactive | inactive | inactive | inactive | inactive | inactive | inactive |  |  |
| CCCCCCCCCCCC(=O)OC | inactive | inactive | inactive | inactive | inactive | inactive | inactive | inactive | inactive | inactive |
| CC1(C)NC(=O)NC1=O | inactive |  |  | inactive | inactive | inactive | inactive | inactive | inactive | inactive |
| C=Cc1ccc(C)cc1 | inactive | inactive | inactive | inactive | inactive | inactive | inactive | inactive | inactive | inactive |

| Compound | Potency [1] | Potency [2] | Potency [3] | outcome [4] | outcome [5] | outcome [6] | outcome [7] | outcome [8] | outcome [9] | outcome [10] |
| --- | --- | --- | --- | --- | --- | --- | --- | --- | --- | --- |
| COC(=O)CCCC(=O)OC | inactive | inactive | inactive | inactive | inactive | inactive | inactive | inactive | inactive | inactive |
| CC(=O)OCCOC(C)=O | inactive | inactive | inactive | inactive | inactive | inactive | inactive | inactive | inactive | inactive |
| COc1ccc(OC)cc1 | inactive | inactive | inactive | inactive | inactive | inactive | inactive | inactive | inactive | inactive |
| C[C@]12CC[C@@H]3c4ccc(O)cc4CC[C@H]3[C@@H]1C[C@@H](O)[C@@H]2O | inactive | inactive |  | inactive | inactive | inactive | inactive | inactive |  |  |
| C=CC(=O)OCCC(=O)O | inactive | inactive | inactive | inactive | inactive | inactive | inactive | inactive | inactive | inactive |
| O=S(=O)(O)c1ccc(N=Nc2c(O)ccc3cc(S(=O)(=O)O)ccc23)cc1 | 48.8 µM (active) and 27.3 µM (active) | inactive | inactive | inactive | inactive | inactive | inactive | inactive | inactive | inactive |
| CCCCCCC=O | inactive | inactive | inactive | inactive | inactive | inactive | inactive | inactive | inactive | inactive |
| CC(C)c1cccc(C(C)C)c1 | inactive |  |  | inactive | inactive | inactive | inactive | inactive |  |  |
| CN(C)CCOC(=O)COc1ccc(Cl)cc1 | inactive | inactive | inactive | inactive | inactive | inactive | inactive | inactive | inactive | inactive |
| CCCCCCO | inactive | inactive | inactive | inactive | inactive | inactive | inactive | inactive | inactive | inactive |
| C[C@]12CCC(=O)C=C1CC[C@@H]1[C@@H]2[C@@H](O)C[C@@]2(C)[C@H]1CC[C@]2(O)C(=O)CO | inactive | 30.9 µM (active) |  | inactive | inactive | inactive | inactive | inactive | inactive | inactive |
| Clc1ccccn1 | inactive | inactive | inactive | inactive | inactive | inactive | inactive | inactive | inactive | inactive |
| O=C(O)c1ccc(S(=O)(=O)N(Cl)Cl)cc1 | inactive | inactive | inactive | inactive | inactive | inactive | inactive | inactive | inactive | inactive |
| CC(O)CC(C)(C)O (configuration not stated) | inactive | inactive | inactive | inactive | inactive | inactive | inactive | inactive | inactive | inactive |
| CC(C)OP(=O)(CP(=O)(OC(C)C)OC(C)C)OC(C)C | inactive | inactive | inactive | inactive | inactive | inactive | inactive | inactive | inactive | inactive |
| CCCCOC(=O)c1ccc(N)cc1 | inactive | inactive |  | inactive | inactive | inactive | inactive | inactive | inactive | inactive |
| O=C(OCC1CCC2OC2C1)C1CCC2OC2C1 (configuration not stated) |  | inactive | inactive | inactive | inactive | inactive | inactive | inactive |  |  |
| Cc1ccc([N+](=O)[O-])cc1S(=O)(=O)O | inactive | inactive | inactive | inactive | inactive | inactive | inactive | inactive | inactive | inactive |
